Screens (PubChem BioAssay)
Only some compounds are listed: those with a hit (about 12% of all), similar ones and a draw of the others.
HP1b binding inh: inhibitors of HP1-beta chromodomain binding to methylated histone tails. P83916. AlphaScreen HP1-beta / biotin-H3K9me3 peptide binding. Potency, µM (top dose mostly 114 µM), for inactives: at the top dose activity change, negative = inhibition, usual class: inhibitors. 390,000 tested, 0.56% active; also: nearly all actives have a fitted effect of over 70% in size
Target sequence (P83916 whole entry, looked up): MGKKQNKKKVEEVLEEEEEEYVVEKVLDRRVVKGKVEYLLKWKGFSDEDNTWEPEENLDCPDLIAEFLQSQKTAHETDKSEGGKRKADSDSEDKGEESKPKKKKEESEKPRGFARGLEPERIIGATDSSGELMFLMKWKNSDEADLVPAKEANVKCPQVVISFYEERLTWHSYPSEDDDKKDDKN
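HP1-beta protein (50 nM final) preincubated 30 min at room temperature with biotinylated H3(1-18)K9me3 peptide (50 nM) in PBS pH 7.4, 0.01% Tween-20, then compound added for 30 min. AlphaScreen streptavidin donor/nickel chelate acceptor beads (10 ug/mL final), 30 min dark, luminescence read.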
Sfp PPTase inh: blocks B. subtilis Sfp PPTase activity. Q9F4F7. Biochemical Sfp PPTase activity, qHTS. Potency, µM, inactives show largest response in the series, negative = inhibition, usual class: inhibitors. 310,000 tested, 3.5% active;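 also: the enzyme is Sfp with the accession as filed and its product quenches rhodamine fluorescence; 0% = enzyme reaction without inhibitor and -100% = no enzyme wells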
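Buffer: 50 mM Hepes-Na pH 7.6, 10 mM MgCl2, 0.01% Nonidet P-40, 0.01% BSA. Enzyme 15 nM, pre-exposed to compound 15 min; substrates then added and fluorescence change tracked over 30 min.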
G9a inh: inhibitors of human histone lysine methyltransferase G9a | Q96KQ7 | G9a H3K9 monomethylation, AlphaScreen, 2 h | Potency, µM (highest dose often 102 µM), for the others: at the top dose activity, negative = inhibition, hits mostly inhibitors | 350,000 tested, 8.8% active; also: % is scaled to controls: 0 for no effect and ±100 for the full control effect; nearly all actives have a fitted effect of over 75% in size
Target sequence (Q96KQ7 913-1193 limits assumed): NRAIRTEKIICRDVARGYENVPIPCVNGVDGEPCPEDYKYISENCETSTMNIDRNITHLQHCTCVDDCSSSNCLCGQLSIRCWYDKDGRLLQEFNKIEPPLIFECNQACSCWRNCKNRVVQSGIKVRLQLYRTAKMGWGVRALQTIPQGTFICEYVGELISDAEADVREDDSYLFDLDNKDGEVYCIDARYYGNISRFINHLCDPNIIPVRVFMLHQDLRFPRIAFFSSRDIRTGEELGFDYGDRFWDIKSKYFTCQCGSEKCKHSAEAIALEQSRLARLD
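AlphaScreen detection with an anti-monomethyl H3K9 antibody quantified product after a 2 h room-temperature reaction containing 500 nM biotinylated H3K9 peptide, 20 µM SAM and 20 nM enzyme, which had been preincubated 15 min with compound.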
L3MBTL1 inh: blocks human L3MBTL1 | Q9Y468 | Potency, µM (series often up to 57.1 µM), inactives show at the top dose activity, negative = inhibition, actives largely listed as inhibitors | AlphaScreen L3MBTL1–H3K9me1 peptide binding | AID 485360 | 230,000 tested, 0.66% active; also: % is scaled to controls: 0 for no effect and ±100 for the full control effect; nearly all actives have a fitted effect of over 60% in size
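L3MBTL1 (50 nM) pre-complexed 30 min with biotinylated H3(1-15)K9me1 peptide (75 nM), then compounds added for 30 min at room temperature; AlphaScreen streptavidin donor/nickel chelate acceptor beads (10 ug/mL final) read after 30 min dark incubation.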
BAZ2B block: inhibitors of human BAZ2B bromodomain; AlphaScreen BAZ2B-H3K14Ac peptide displacement; Q9UIF8; 360,000 tested, 4.4% active; Potency, µM (series often up to 114 µM), for the others: at the top dose activity change, negative = inhibition, hits mostly inhibitors; also: % is scaled to controls: 0 for no effect and ±100 for the full control effect; nearly all actives have a fitted effect of over 60% in size
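Protein-peptide AlphaScreen: BAZ2B 50 nM, b-H3K14Ac 50 nM, 1x PBS pH 7.4 + 0.01% Tween-20. Preincubation 30 min RT; cpd 30 min RT (top 110 uM); beads 20 min RT, light-protected.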
JMJD2A Tudor inh: inhibitors of human JMJD2A Tudor domain; O75164; AlphaScreen JMJD2A-Tudor / H3K4me3 peptide binding; Potency, µM (top dose mostly 114 µM), without a hit: at the highest dose activity change, negative = inhibition, hits mostly inhibitors; 390,000 tested, 4.4% active; AID 504339; also: % is scaled to controls: 0 for no effect and ±100 for the full control effect; nearly all actives have a fitted effect of over 50% in size
The depositor's hits bear a star; u = inconclusive; x = no result given; [ ] = dose if it differs, or a comment. Calls follow the shape of the dose curve; as a rule, active = well fitted curve in the direction sought with a large enough effect; inconclusive = small, poorly fitted or top-dose-only effect, or another doubt; inactive = no such curve, though single readings can be large; an effect the other way counts as inactive or inconclusive. Potency is read from the fitted curve at half-maximal effect.

SMILES	HP1b binding inh	Sfp PPTase inh	G9a inh	L3MBTL1 inh	BAZ2B block	JMJD2A Tudor inh
Cc1cccc(OCCn2c(=S)[nH]c3ccccc32)c1	-61%	6.3µM*	1.6µM*	u	u	u
O=c1nc2ccccn2c2ccc(S(=O)(=O)N3CCCCC3)cc12	-2%	27%	45µM*	x	4%	-13%
COCC(C)n1c(SCc2cc(=O)n3cc(C)ccc3n2)nc2ccccc2c1=O (stereo not given)	32%	4%	5%	6%	-4%	-4%
COc1ccc(-n2nc3c(N4CCCC(C(=O)NCc5cccc(F)c5)C4)nnc(C)c3c2C)cc1 (stereo not given)	28%	x	-33%[59 µM]	x	u	-11%
Cc1ccc(C(=O)Cc2cc3ccccc3oc2=O)c(C)c1	32%	13%	-4%	x	-14%	2%
CCN(c1ccc(NC(=O)c2ccc(N3CCCC3=O)cc2)cc1)C(C)C	-2%	x	3.5µM*	-2%	-25%	-16%
O=C1NC(=Nc2ccc(F)cc2)CS1	-14%	56µM*	32µM*	x	-11%	-21%
CCCCNc1cc(NC2CCCCC2)c2c3c(onc13)-c1ccccc1C2=O	u	x	2µM*	x	1.8µM*	10µM*
CC(=O)C1=C(c2ccc(Cl)c(Cl)c2)N(C(C)=O)n2cnnc2S1	107%	x	0%[59 µM]	x	12%	10%
C[C@@H]1Nc2ccc(Cl)cc2S(=O)(=O)N1	x	-23%	x	x	x	x
O=C(Nc1ccc(CN2CCOCC2)cc1)c1cccc(-c2cc3ccccc3oc2=O)c1	15%	-6%	u	7%[11.4 µM]	79µM*	-25%
O=C(Nc1ccccc1)N(Cc1cccs1)c1ccc(Cl)cc1	63%	x	-17%[59 µM]	x	-5%	8%
COC(=O)c1ccc(NC(=O)CNc2ccccc2)cc1	15%	4%	-2%	-9%	-10%	-10%
COc1ccc2c(c1)CCc1sc(NC(=O)c3cccc(Br)c3)nc1-2	-14%	x	10µM*	x	0%	u
C/C(=C\C(=O)c1ccncc1)Nc1ccccc1O	20%	-17%	13%	1%	-38%	-14%
COc1cccc(NC(=O)CN(C)C(=O)CCNS(=O)(=O)c2ccc(C)cc2)c1	31%	x	1%[59 µM]	-1%	12%	-16%
CCOc1ccc(N/C(C)=C\C(=O)c2ccc3c(c2)OCCO3)cc1	-21%	-2%	x	-5%	25µM*	u
Cc1ccc(C)c(S(=O)(=O)/N=C2\C=C(NS(=O)(=O)c3ccccc3)C(=O)c3ccccc32)c1	u	-7%	14µM*	x	10µM*	22µM*
CN(C)c1cccc(S(=O)(=O)N2CCN(S(=O)(=O)c3ccc4c(c3)OCCO4)CC2)c1	x	x	x	x	x	-23%
CN1CCN(NS(=O)(=O)c2ccc(Cl)cc2)CC1	15%	2%	1.1µM*	x	1%	-11%
Clc1ccccc1C1=CC(c2ccco2)n2ncnc2N1 (stereo not given)	20%	8%	35µM*	-7%	-22%	-14%
CCOc1cc(C(=S)N2CCCC2)ccc1OC	22%	9%	-11%	x	3%	3%
CCCCN1C(=O)N(c2ccccc2Cl)C(C)(O)CC1(C)C (stereo not given)	28%	-4%	1%	x	0%	7%
O=C1CCc2cc(NS(=O)(=O)c3ccc([N+](=O)[O-])cc3)cc3c2N1CC3	21%	x	45µM*	0%	3%	-19%
CC1=C(C)C(=O)C(CCCCC#CCCCC#CCO)=C(C)C1=O	u	u	19µM*	-11%	40µM*	40µM*
SMILES	HP1b binding inh	Sfp PPTase inh	G9a inh	L3MBTL1 inh	BAZ2B block	JMJD2A Tudor inh
Cc1cc(S(=O)(=O)N2CCN(c3ccc(F)cc3)CC2)ccc1-n1cnnn1	u	3%	4%	x	-21%	u
COc1cc(OC)cc(C(=O)N2CCN(C3CCN(Cc4ccccc4)CC3)CC2)c1	u	u	2.5µM*	x	14µM*	1.1µM*
O=C(Nc1cc(S(=O)(=O)Nc2ccc(Cl)cc2)ccc1N1CCCCC1)c1ccc(F)cc1Cl	u	u	10µM*	-6%	-32%	-22%
COc1ccc2c(c1)c1ccc3c(c1n2C)C(=O)C=CC3=O	6.3µM*	2.2µM*	1.8µM*	-7%	u	40µM*
O=C(c1cccc(F)c1)N1CCCC(C(=O)N2CCCCC2)C1 (stereo not given)	18%	13%	49%	x	14%	-22%
Cc1ccccc1-c1nc(C#N)c(N2CCC(C)CC2)o1	u	-8%	35µM*	x	u	u
